Compound activity as filed in PubChem BioAssay.
Compounds with a hit are over-represented: about 3% of the library has one in this group of screens.
SENP7 inh: blocks the human protease SENP7; Q9BQF6; recombinant SENP7, Z-RLRGG-aminoluciferin luminescence, 40 min; inhibition, % at 5 µM; 1.5% of 330,000 active; AID 434973;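 active = inhibition above about 50% at the single test dose, limit read from the data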
PPC-1+TRAIL kill: kills PPC-1 cancer cells in the presence of TRAIL | cell killing (% activity), % at 4 µM or 5 µM | PPC-1 cells + TRAIL, ATPLite viability luminescence | AID 1443 | 0.41% of 220,000 active;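 active = cell killing above 50% in the first pass at 4 µM, then a duplicate retest at 5 µM averaging 50% or more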
SENP6 block: inhibitors of human SENP6 protease; inhibition, % at 10 µM; Recombinant SENP6 catalytic domain, aminoluciferin luminescence; AID 2599; 1.8% of 330,000 active; Q9GZR1;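 active = inhibition above about 50% at the single tested dose, limit read from the data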
Target sequence (Q9GZR1 628-1112 limits assumed): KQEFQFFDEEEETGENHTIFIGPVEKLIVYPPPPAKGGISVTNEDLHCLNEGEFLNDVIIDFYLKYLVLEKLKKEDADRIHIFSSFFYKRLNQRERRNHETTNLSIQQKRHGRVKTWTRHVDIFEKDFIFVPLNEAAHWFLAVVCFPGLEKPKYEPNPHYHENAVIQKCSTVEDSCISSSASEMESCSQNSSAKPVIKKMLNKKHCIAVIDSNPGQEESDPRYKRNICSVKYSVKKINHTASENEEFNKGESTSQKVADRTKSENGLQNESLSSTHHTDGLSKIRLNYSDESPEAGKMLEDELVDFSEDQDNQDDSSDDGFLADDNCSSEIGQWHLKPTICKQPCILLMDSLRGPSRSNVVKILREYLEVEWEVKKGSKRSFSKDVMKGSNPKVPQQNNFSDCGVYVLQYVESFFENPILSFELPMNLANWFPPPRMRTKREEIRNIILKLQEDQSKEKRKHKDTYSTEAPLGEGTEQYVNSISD
SENP8 block-1: inhibitors of human SENP8 protease | purified SENP8, Z-RLRGG-aminoluciferin cleavage, luminescence | inhibition, % at 10 µM | 1.2% of 330,000 active | Q96LD8; in the data active = inhibition above about 50%
Target sequence (Q96LD8 whole entry, looked up): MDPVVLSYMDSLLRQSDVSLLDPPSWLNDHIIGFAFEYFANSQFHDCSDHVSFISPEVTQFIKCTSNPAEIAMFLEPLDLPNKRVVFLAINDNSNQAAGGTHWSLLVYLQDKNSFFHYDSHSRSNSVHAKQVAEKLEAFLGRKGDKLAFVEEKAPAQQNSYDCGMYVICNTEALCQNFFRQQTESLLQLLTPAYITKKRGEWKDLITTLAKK
SENP8 block-2: SENP8 (human) protease inhibition; Q96LD8; recombinant SENP8, Nedd8 substrate fluorescence; inhibition, % at 20 µM; 0.64% of 360,000 active; in the data active = inhibition mostly above about 40%, no sharp cut-off; inactive = mostly below about 27%
TRAIL sens C8: sensitizes caspase-8 expressing cells to TRAIL | NB7+C8 cells + TRAIL, ATPlite viability luminescence | inhibition (viability loss, TRAIL sensitization), % at 10 µM | 1% of 360,000 active | AID 624354;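 active = compounds causing at least 50% loss of cell viability in the single-dose screen, relative to plate controls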
Large screens that a line does not name were inactive.

CCOc1ccc(C2Nc3cccc4cccc(c34)N2)cc1OC	none
O=C(c1ccccc1)c1ccc(O)c(O)c1O	SENP8 block-2 46.7 (no result: SENP7 inh, PPC-1+TRAIL kill, SENP6 block, SENP8 block-1)
O=C(Nc1nnc(SCC(=O)N2CCOCC2)s1)c1ccccc1	PPC-1+TRAIL kill 71, TRAIL sens C8 75
COc1cccc(-c2nnc(NC(=O)c3ccco3)s2)c1	none (no result: PPC-1+TRAIL kill)
O=Nc1ccc(NO)c2ccccc12	TRAIL sens C8 71 (no result: SENP7 inh, PPC-1+TRAIL kill, SENP6 block, SENP8 block-1)
O=C(CN1C(=O)COc2ccc(S(=O)(=O)N3CCOCC3)cc21)Nc1cccc(Cl)c1	none (no result: PPC-1+TRAIL kill)
O=C(Nc1ccccc1)Nc1ccc2nnsc2c1	SENP7 inh 62.8, SENP6 block 54.1
O=C(CCl)N1c2ccccc2CCc2ccccc21	TRAIL sens C8 95 (no result: PPC-1+TRAIL kill)
Cc1cc(C)c(C(=O)COC(=O)c2nn(C)c(=O)c3ccccc23)cc1C	none (no result: PPC-1+TRAIL kill)
CCCc1ccc(-c2cc(C(=O)N3CCN(c4ccccn4)CC3)c3ccccc3n2)cc1	TRAIL sens C8 91.4 (no result: PPC-1+TRAIL kill)
CCN1/C(=C/c2ccc3ccccc3[n+]2CC)C=Cc2ccccc21	SENP8 block-2 42.3, TRAIL sens C8 58.9
CN1OC[C@@H]2CN(C(=O)CCc3ccccc3)[C@H](c3cccc(-c4ccc(C#N)cc4)c3)C[C@@H]21	none (no result: SENP7 inh, PPC-1+TRAIL kill, SENP6 block, SENP8 block-1)
COc1ccc(S(=O)(=O)N2CCCCC2)cc1NC(=O)c1c(F)cccc1Cl	none (no result: PPC-1+TRAIL kill)
CN=c1scc(C)n1/N=C/c1ccc(O)c(O)c1O	none
O=C(NCc1ccccc1)c1cc(C2COCCN2C(=O)C/C=C/c2ccccc2)on1 (stereo unspecified)	none (no result: SENP7 inh, PPC-1+TRAIL kill, SENP6 block, SENP8 block-1)
Cc1ccccc1NC(=O)CC1SC(=O)N(c2ccccc2)C1=O (stereo unspecified)	SENP8 block-2 55
O=[N+]([O-])c1cc(CN2CCN(c3ccccc3)CC2)c(O)c2ncccc12	SENP8 block-2 48.0
O=C(Nc1ccccc1)NC1(C(=O)NCc2ccco2)CCCCC1	none
Cc1ccc(S(=O)(=O)N2CCN(C(=O)COC(=O)COc3ccccc3)CC2)cc1	none
CN(c1ccccc1)S(=O)(=O)c1ccc(NC(=O)c2nc(S(C)(=O)=O)ncc2Cl)cc1	TRAIL sens C8 93 (no result: PPC-1+TRAIL kill)
O=C(c1ccccc1)N1CCN(S(=O)(=O)c2cccc(NS(=O)(=O)c3ccccc3)c2)CC1	none
COc1ccccc1NC(=O)COC(=O)c1ccccc1OCC(=O)Nc1ccc(SC(F)F)cc1	none
Cc1[nH]n(-c2ccccc2)c(=O)c1C(c1cccc([N+](=O)[O-])c1)c1c(C)[nH]n(-c2ccccc2)c1=O	SENP8 block-2 49
Cc1ccc(S(=O)(=O)N2CCC(C(=O)NCCc3ccc(S(N)(=O)=O)cc3)CC2)cc1	PPC-1+TRAIL kill 53
COC(=O)c1c(C)[nH]c(C(=O)OCC(=O)N(CC(C)C)c2c(N)n(Cc3ccccc3)c(=O)[nH]c2=O)c1C	none (no result: PPC-1+TRAIL kill)
CCOC(=O)C1C(c2cc(OC)c(O)c(OC)c2)NC(=S)NC1(O)C(F)(F)F (stereo unspecified)	PPC-1+TRAIL kill 53.1
CCc1cc2c(=O)n(CCCOC)c(SCC(=O)Nc3oc(C)c4c(C)n[nH]c(=O)c34)nc2s1	none (no result: PPC-1+TRAIL kill)
O=C(N/N=C/c1cccc(OC2CSC2)c1)c1ccccc1O	none
Nc1ncnc(N)c1N=Nc1ccccc1	TRAIL sens C8 66 (no result: PPC-1+TRAIL kill)
O=C(C[C@H]1C[C@H](C(=O)N2CCCCC2)[C@@]2(CCc3ccccc3)c3[nH]c4ccc(Cl)cc4c3CCN2C1=O)NCCC1=CCCCC1	TRAIL sens C8 54.6 (no result: PPC-1+TRAIL kill, SENP6 block, SENP8 block-1)
CCC(C(=O)O/N=C(\N)c1ccc(C)cc1)c1ccccc1 (stereo unspecified)	TRAIL sens C8 72
O=c1c(Br)ccc(Br)cc1Br	TRAIL sens C8 93 (no result: SENP7 inh, PPC-1+TRAIL kill, SENP6 block, SENP8 block-1)
Oc1cccc2ccc(Nc3ccccn3)nc12	TRAIL sens C8 83
Cc1cc(C(=O)COC(=O)c2ccc[nH]c2=O)c(C)n1-c1ccccc1	PPC-1+TRAIL kill 62, TRAIL sens C8 72
Cn1c(N2CCOCC2)c(/C=N/OC(=O)c2ccc(F)cc2)c2ccccc21	none
Cc1ccc(NC(=O)Cc2nc(-c3c[nH]c(C(=O)N4CCCC4)c3)cs2)c(C)c1	none (no result: PPC-1+TRAIL kill)
CC1(C)C=C(c2ccc(C=O)s2)CC(C)(C)N1C=O	PPC-1+TRAIL kill 62.3
O=C(O)c1cc(-c2ccc(-c3ccc(F)cc3)o2)nc2ccccc12	TRAIL sens C8 59 (no result: PPC-1+TRAIL kill)
COc1cccc(CN(C)C(=O)CNC(=O)c2ccc(-c3ccccc3)cc2)c1OC	none (no result: PPC-1+TRAIL kill)
CC(=O)Nc1sc(C)c(C)c1C(=O)OCC(=O)N(CC(C)C)c1c(N)n(Cc2ccccc2)c(=O)[nH]c1=O	TRAIL sens C8 95 (no result: PPC-1+TRAIL kill)
Cc1ccc(S(=O)(=O)N2C[C@H]3[C@H]4C(=O)N(c5ccccc5)C(=O)[C@H]4C[C@H](OC(=O)NC4CCCC4)[C@@]3(O)C2)cc1	none (no result: SENP7 inh, PPC-1+TRAIL kill, SENP6 block, SENP8 block-1)
Cn1c(=O)c(C(=O)Nc2ccccn2)c(O)c2ccccc21	SENP7 inh 75.1, TRAIL sens C8 62.4
Cc1ccc(C(=O)N[C@H](C(=O)NC2CCCCCCC2)C(C)C)cc1	none (no result: PPC-1+TRAIL kill)
COc1ccc(Cl)cc1NC(=O)CN1C(=O)C(=O)N(C2CCCC2)C1=O	none (no result: SENP7 inh, PPC-1+TRAIL kill, SENP6 block, SENP8 block-1)
Cc1c(C(=O)NCc2ccc3c(c2)OCCO3)sc(=O)n1Cc1ccc(S(=O)(=O)N(C)C)cc1	none (no result: SENP7 inh, PPC-1+TRAIL kill, SENP6 block, SENP8 block-1)
Cc1cccc(C)c1-n1c(C)cc(/C=N\Nc2ccc([N+](=O)[O-])cn2)c1C	none
COc1ccccc1C(=O)Nc1nc2cc3c(cc2s1)OCO3	SENP7 inh 79
CN(C)c1ccc(NC(=O)Nc2ccc3snnc3c2)cc1	SENP7 inh 61.9, SENP6 block 70.0
CCOC(=O)Cn1c(O)c(N=NC(=O)OC)c2ccccc21	none
Fc1cccc(-c2cc3nc(-c4ccccc4)cc(N4CCC5(CC4)OCCO5)n3n2)c1	none
CCCNC(=O)C1(C)CCN(C(=O)c2ccc(OC)cc2OC)C1 (stereo unspecified)	none (no result: SENP7 inh, PPC-1+TRAIL kill, SENP6 block, SENP8 block-1)
COc1ccc(OC)c(NC(=O)COC(=O)CCNc2ccccc2OC)c1	none (no result: PPC-1+TRAIL kill)
O=C(Nc1nc2cc3c(cc2s1)OCCO3)c1ccc([N+](=O)[O-])o1	SENP7 inh 88, SENP6 block 87, SENP8 block-1 74, TRAIL sens C8 69 (no result: PPC-1+TRAIL kill)
Cc1ccc(-c2csc(NC(=O)C3=COCCO3)n2)cc1	SENP7 inh 59, SENP6 block 70
COc1cccc(NC(=O)c2nc(SC)ncc2Cl)c1	none (no result: PPC-1+TRAIL kill)
O=C(OCC(=O)N1CCN(c2ccc(F)cc2)CC1)c1cnc2ccccc2n1	none (no result: PPC-1+TRAIL kill)
Nc1nc(-c2ccccc2)c(N=Nc2ccc(Cl)cc2)s1	SENP8 block-2 46
C=CCC(C(=O)OC)(C(=O)OC)c1ccc(C(F)(F)F)cc1[N+](=O)[O-]	none
COc1cccc(NC(=O)c2nc(S(C)(=O)=O)ncc2Cl)c1	TRAIL sens C8 66 (no result: PPC-1+TRAIL kill)
COc1cc(OC)c2c(c1)C(=O)c1cc(OC)cc(OC)c1C2=O	SENP8 block-2 57.4
N[C@@H](Cc1cnc[nH]1)C(=O)Nc1ccc2ccccc2c1	none (no result: SENP7 inh, PPC-1+TRAIL kill, SENP6 block, SENP8 block-1)
COc1ccc(-c2cc3nc(C)cc(N)n3n2)cc1	SENP7 inh 97, PPC-1+TRAIL kill 81, SENP6 block 96, SENP8 block-1 95, TRAIL sens C8 84
O=[N+]([O-])c1ccc(S(=O)(=O)Nc2cccc(-c3ccc(N4CCOCC4)nn3)c2)cc1	TRAIL sens C8 50.7 (no result: PPC-1+TRAIL kill)
